Records with an inconclusive call do not appear. Activity calls are given as the source filed them. The call rests on the fitted dose curve; in most records, active means well fitted cell-killing curve with a large enough effect in the repeat runs; inconclusive means weak or mixed curves, or effect the other way; inactive means flat fitted curve, though single readings scatter.

Results on 40 compounds are retold here after PubChem BioAssay (Tox21).
On the % scale 0 is the no-effect control and ±100 the full control effect.

This assay can be described thus: cAMP Responsive Elements (CRE) small molecule agonists, cell-based qHTS assay: qHTS cell viability counter screen (AID 2060914). Further: nearly all actives have a fitted effect of over 50% in size. The following applies: CRE-bla HEK293T viability, CellTiter-Glo luminescence, 5 h; series mostly up to 92.4 µM; activity change, negative = cytotoxicity: at the top concentration. The method in brief:
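Luminescence read-out (CellTiter-Glo, 30 min RT) of ATP-based viability in CRE-bla HEK 293T cells, run in the same wells as the β-lactamase reporter assay after 3 h compound treatment at 37 °C.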
In general terms: Quantitative high-throughput screening tests each substance at several concentrations.
As for `CC/C=C\CCOC(=O)C(C)C`, the “activity change, negative = cytotoxicity” value was 1.65% (inactive).
In the case of `COc1cc([C@@H]2c3cc4c(cc3[C@@H](O[C@@H]3O[C@@H]5CO[C@@H](C)O[C@H]5[C@H](O)[C@H]3O)[C@H]3COC(=O)[C@H]23)OCO4)cc(OC)c1O`, the “activity change, negative = cytotoxicity” value was 1.53% (inactive).
`COC(=O)[C@]1(C)CCC[C@@]2(C)[C@H]1CC=C1C=C(C(C)C)CC[C@@H]12`: the “activity change, negative = cytotoxicity” value was -2.23% (inactive).
As to `Cn1c(=O)[nH]c2ncn(C)c2c1=O`, the “activity change, negative = cytotoxicity” value was 12.7% (inactive).
In the case of `Nc1cccnc1N`, the “activity change, negative = cytotoxicity” value is -0.0798% (inactive).
On to `FB(F)F`, for which the “activity change, negative = cytotoxicity” value is -9.92% (inactive).
Turning to `O=CN1CCOCC1`, the “activity change, negative = cytotoxicity” value is -3.95% (inactive).
As for `C1OCOCO1`, the “activity change, negative = cytotoxicity” value was 14.8% (inactive).
For `COCCc1ccc(OCC(O)CNC(C)C)cc1` (stereo not given), the Potency entry was “inactive”.
With `c1ccc2c(c1)ccc1ncccc12`, the Potency result is “inactive”.
As for `Cc1cc(C)c(C(=O)O)c(C)c1`, the “activity change, negative = cytotoxicity” value is 19.6% (inactive).
Same read-out and setting: under `CCCc1ccc(OCC(=O)N2CCN(C(=O)COc3ccc(CCC)cc3OC)CC2)c(OC)c1` stands 6.78% [at 42.5 µM] (inactive); under `CCCC[C@H]1CN(CC2CCOCC2)C(=O)OC12CCN(C1(C)CCN(C(=O)c3c(C)ncnc3C)CC1)CC2`, -0.962% (inactive).
Turning to `CCCCCCCCCCCCCCCCN`, the “activity change, negative = cytotoxicity” value was -1.17% [at 42.5 µM] (inactive).
`CC(C)(C)c1cc(/C=C2\SC(=N)NC2=O)cc(C(C)(C)C)c1O`: the “activity change, negative = cytotoxicity” value is -22.4% (inactive).
For the compound `O=S(O)(O)=S`, the activity change, negative = cytotoxicity was 9.38% [at 8.39 µM] (inactive).
Take `O=[N+]([O-])c1ccc(O/N=C/c2cc(Br)c(O)c(Br)c2)c([N+](=O)[O-])c1`: the “activity change, negative = cytotoxicity” value was -0.349% (inactive).
For `O=C(O)CC(=O)O`, the “activity change, negative = cytotoxicity” value was 1.77% (inactive).
`CCCCCCCCS(=O)C(C)Cc1ccc2c(c1)OCO2` (stereo not given): the “activity change, negative = cytotoxicity” value is -17.5% (inactive).
Same read-out and setting: for `Nc1nc2c(ncn2CCC(CO)CO)c(=O)[nH]1` the value was 3.5% [at 42.5 µM] (inactive); for `Cc1nc2ccc(CN(C)c3ccc(C(=O)N[C@@H](CCC(=O)O)C(=O)O)s3)cc2c(=O)[nH]1`, -0.404% [at 42.5 µM] (inactive).
For the compound `Cc1[nH]c(C)c(Cl)c(=O)c1Cl`, the activity change, negative = cytotoxicity is 4.19% [at 18.9 µM] (inactive).
The same measure, in the same setting: for `CCCc1ccccc1O` the value was 0.912% (inactive).
For the compound `CC(C)C1=CC2=CC[C@@H]3[C@](C)(CCC[C@@]3(C)C(=O)O)[C@H]2CC1`, the “activity change, negative = cytotoxicity” value was -6.39% (inactive).
On the same count and under the same terms, under `C[Si](C)(C)N[Si](C)(C)C` stands 3.4% (inactive); under `CC(=O)Nc1cccc(N)c1`, 3.04% (inactive).
With `Brc1cc(Br)c(Oc2cc(Br)c(Br)cc2Br)cc1Br`, the “activity change, negative = cytotoxicity” value was -6.4% [at 42.5 µM] (inactive).
`CC(CCc1ccc(O)cc1)NCCc1ccc(O)c(O)c1` (stereo not given): the “activity change, negative = cytotoxicity” value was 0.589% [at 42.5 µM] (inactive).
Turning to `O=C1c2ccccc2C(=O)C1c1ccc2cc(S(=O)(=O)O)cc(S(=O)(=O)O)c2n1`, the “activity change, negative = cytotoxicity” value is -16.6% (inactive).
With `c1ccc(CN(CC2=NCCN2)c2ccccc2)cc1`, the “activity change, negative = cytotoxicity” value is 5.84% [at 42.5 µM] (inactive).
As for `C=C(C)C(=O)O`, the Potency entry was “inactive”.
Regarding `CCCCCC/C=C/C(=O)OC`, the “activity change, negative = cytotoxicity” value was -2.36% (inactive).
`CC(C)NCC(O)c1ccc(O)c(O)c1` (stereo not given): the Potency result is “inactive”.
In the case of `CCN(CC)c1ccc(C=O)c(O)c1`, the “activity change, negative = cytotoxicity” value is 19.5% (inactive).
In the case of `CC(C)SCc1ccco1`, the “activity change, negative = cytotoxicity” value is -3.12% [at 42.5 µM] (inactive).
`NS(=O)(=O)c1cc2c(cc1Cl)NC(CC1CCCC1)NS2(=O)=O` (stereo not given): the “activity change, negative = cytotoxicity” value was 9.85% [at 42.5 µM] (inactive).
`CCC(Cc1ccccc1)(C(=O)c1ccc(N2CCOCC2)cc1)N(C)C` (stereo not given): the “activity change, negative = cytotoxicity” value is -13.3% (inactive).
In the case of `O=C1OC(=O)c2c(Br)c(Br)c(Br)c(Br)c21`, the “activity change, negative = cytotoxicity” value was 0.967% (inactive).
Consider `CC(C)(C)c1cc(CCC(=O)OCCSCCOC(=O)CCc2cc(C(C)(C)C)c(O)c(C(C)(C)C)c2)cc(C(C)(C)C)c1O`, for which the “activity change, negative = cytotoxicity” value was 8.17% [at 42.5 µM] (inactive).
As to `CC(C)(C)OC=O`, the “activity change, negative = cytotoxicity” value is -0.953% (inactive).
